Measurements taken from ChEMBL document CHEMBL3988442, “University of Dundee, Small-Polar-MMV Screening Library” (2021).
For part of these data: Measured potencies and affinities stand elsewhere.

Key:
Set-up in all cases: scale not given: direction of the effect not stated beside the values
[1] = biological target: Protein translocase subunit SecA (Escherichia coli (strain K12)) (UniProt P10408); assay: Assay to Identify E. coli SecA ATPase Inhibitors; assay type: functional; conditions: 30 µM
[2] = biological target: T1, Ubiquitin-activating enzyme e1, putative (Leishmania donovani (strain BPK282A1)) (UniProt E9BSI1); assay: Leishmania donovani Ubiquitin Activating Enzyme (LdE1); assay type: functional; conditions: 30 µM
T1 sequence (whole entry): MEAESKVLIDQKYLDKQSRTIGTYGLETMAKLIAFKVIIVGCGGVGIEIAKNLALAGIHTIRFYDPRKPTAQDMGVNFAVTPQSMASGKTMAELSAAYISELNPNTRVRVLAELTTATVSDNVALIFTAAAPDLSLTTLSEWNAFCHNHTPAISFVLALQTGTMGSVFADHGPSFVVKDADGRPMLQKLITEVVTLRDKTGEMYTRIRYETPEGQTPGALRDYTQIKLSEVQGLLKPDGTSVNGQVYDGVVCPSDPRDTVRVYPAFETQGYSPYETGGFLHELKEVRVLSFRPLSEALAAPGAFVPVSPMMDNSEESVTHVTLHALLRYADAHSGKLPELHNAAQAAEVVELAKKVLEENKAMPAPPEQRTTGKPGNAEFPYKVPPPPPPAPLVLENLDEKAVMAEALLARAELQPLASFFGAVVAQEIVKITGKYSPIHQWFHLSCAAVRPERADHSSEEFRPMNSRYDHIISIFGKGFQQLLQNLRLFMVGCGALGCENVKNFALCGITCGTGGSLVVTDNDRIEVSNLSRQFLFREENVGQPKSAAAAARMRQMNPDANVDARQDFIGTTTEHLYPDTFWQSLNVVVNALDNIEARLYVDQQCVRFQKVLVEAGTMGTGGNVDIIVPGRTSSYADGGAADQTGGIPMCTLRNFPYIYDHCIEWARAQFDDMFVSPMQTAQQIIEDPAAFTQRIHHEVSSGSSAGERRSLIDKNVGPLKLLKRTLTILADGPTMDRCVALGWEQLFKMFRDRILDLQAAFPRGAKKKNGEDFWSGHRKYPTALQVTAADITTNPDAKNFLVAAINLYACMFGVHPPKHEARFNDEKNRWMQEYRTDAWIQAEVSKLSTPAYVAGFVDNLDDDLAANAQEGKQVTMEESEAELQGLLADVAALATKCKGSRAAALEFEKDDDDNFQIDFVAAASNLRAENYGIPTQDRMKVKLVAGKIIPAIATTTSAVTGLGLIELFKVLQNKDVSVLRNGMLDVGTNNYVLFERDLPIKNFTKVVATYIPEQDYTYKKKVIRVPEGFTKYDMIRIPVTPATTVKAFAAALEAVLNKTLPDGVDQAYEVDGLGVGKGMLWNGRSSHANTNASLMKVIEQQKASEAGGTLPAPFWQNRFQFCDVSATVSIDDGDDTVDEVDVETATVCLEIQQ

[3] = biological target: AMP-activated protein kinase, AMPK (Homo sapiens) (UniProt P54646+O43741+P54619+Q9UGJ0+Q9Y478+Q13131+Q9UGI9); assay: AMP-dependent Kinase enzyme assay. An in vitro enzyme assay that detects ADP turnover that is directly proportional to AMPK activity. This uses naive AMPK that is activated during the assay with MK-8722; assay type: functional; conditions: 30 µM
[4] = biological target: Sialic acid-binding Ig-like lectin 9 (Homo sapiens) (UniProt Q9Y336); assay: Hs-Siglec9 ALPHAscreen SOP 20170721; conditions: 10 µM
Trypanosoma cruzi = assay: Trypanosoma cruzi phosphomannomutase and mannose-1-phosphate guanylyltransferase assay; assay type: functional; conditions: 10 µM
[5] = biological target: T2, Arginase-2, mitochondrial (Homo sapiens) (UniProt P78540); assay: in vitro enzyme assay to detect the production of urea directly proportional to the activity of Arginase II; assay type: functional; conditions: 33.3 µM; note: in the data most compounds retested in dose-response had high values
T2 sequence (whole entry): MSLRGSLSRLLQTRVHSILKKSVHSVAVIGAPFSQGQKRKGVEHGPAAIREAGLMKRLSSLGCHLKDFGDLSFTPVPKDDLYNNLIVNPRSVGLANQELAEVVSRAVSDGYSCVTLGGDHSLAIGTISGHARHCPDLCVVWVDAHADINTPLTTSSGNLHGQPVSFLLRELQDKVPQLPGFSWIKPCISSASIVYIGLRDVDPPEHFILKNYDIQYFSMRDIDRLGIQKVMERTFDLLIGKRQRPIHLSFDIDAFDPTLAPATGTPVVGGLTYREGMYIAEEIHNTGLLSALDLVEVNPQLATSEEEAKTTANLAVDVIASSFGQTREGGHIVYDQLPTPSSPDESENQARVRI

[6] = biological target: T3, Proteasome subunit beta (Trypanosoma cruzi) (UniProt O96673); assay: Trypanosoma cruzi proteasome chymotrypsin-like activity (TcProtChymo) assay.; note: in the data most compounds retested in dose-response had high values; assay type: functional; conditions: 9.37 µM
T3 sequence (whole entry): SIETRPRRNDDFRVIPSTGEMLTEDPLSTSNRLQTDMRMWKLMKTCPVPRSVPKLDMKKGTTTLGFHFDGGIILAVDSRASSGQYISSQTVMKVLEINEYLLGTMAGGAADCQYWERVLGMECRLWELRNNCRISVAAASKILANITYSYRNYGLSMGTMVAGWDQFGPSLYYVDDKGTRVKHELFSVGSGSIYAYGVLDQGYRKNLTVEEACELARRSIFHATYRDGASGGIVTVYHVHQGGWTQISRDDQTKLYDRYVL

Homo sapiens = organism: Homo sapiens; assay: To identify inhibition of the IFN signalling (Jak-Stat) pathway via expression of an eGFP reporter gene under the control of an IFN-stimulated response element (ISRE) containing MxA promoter.; assay type: functional; conditions: 30 µM
[7] = biological target: T4, Tyrosyl-tRNA synthetase, putative (Trypanosoma cruzi (strain CL Brener)) (UniProt Q4DSP6); assay: Trypanosoma cruzi tyrosyl tRNA synthetase (TcYRS) _High Tyrosine SOP; assay type: functional; conditions: 30 µM; note: in the data most compounds retested in dose-response had high values
T4 sequence (whole entry): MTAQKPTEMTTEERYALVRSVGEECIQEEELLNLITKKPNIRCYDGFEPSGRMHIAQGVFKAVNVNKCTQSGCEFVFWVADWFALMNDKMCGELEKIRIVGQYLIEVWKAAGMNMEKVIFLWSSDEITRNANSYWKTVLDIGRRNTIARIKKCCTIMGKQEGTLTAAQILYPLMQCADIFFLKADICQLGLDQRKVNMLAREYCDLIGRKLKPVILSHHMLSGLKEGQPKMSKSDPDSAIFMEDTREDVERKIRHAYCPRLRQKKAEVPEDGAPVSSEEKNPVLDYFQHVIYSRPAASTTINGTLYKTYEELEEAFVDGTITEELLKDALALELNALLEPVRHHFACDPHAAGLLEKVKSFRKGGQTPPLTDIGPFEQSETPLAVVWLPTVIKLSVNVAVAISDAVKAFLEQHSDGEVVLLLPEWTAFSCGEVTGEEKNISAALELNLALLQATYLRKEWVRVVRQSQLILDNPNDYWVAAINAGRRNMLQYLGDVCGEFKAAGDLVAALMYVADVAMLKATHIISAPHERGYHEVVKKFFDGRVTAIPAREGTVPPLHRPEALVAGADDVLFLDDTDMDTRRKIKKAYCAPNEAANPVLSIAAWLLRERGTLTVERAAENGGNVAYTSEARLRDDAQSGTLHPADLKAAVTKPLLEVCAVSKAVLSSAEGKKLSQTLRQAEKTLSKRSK

[8] = biological target: T4, Tyrosyl-tRNA synthetase, putative (Trypanosoma cruzi (strain CL Brener)); assay: Trypanosoma cruzi tyrosyl tRNA synthetase (TcYRS) SOP; assay type: functional; conditions: 30 µM
[9] = biological target: Chromo domain-containing protein 1 (Saccharomyces cerevisiae (strain ATCC 204508 / S288c) (Baker's yeast)) (UniProt P32657); assay: ScCHD-1 Enzyme Inhibition Assay; assay type: functional; conditions: 30 µM; note: in the data most compounds retested in dose-response had high values
Chromo domain-containing protein 1 (Saccharomyces cerevisiae (strain ATCC 204508 / S288c) (Baker's yeast)), sequence (P32657 whole entry, the tested form may be a part): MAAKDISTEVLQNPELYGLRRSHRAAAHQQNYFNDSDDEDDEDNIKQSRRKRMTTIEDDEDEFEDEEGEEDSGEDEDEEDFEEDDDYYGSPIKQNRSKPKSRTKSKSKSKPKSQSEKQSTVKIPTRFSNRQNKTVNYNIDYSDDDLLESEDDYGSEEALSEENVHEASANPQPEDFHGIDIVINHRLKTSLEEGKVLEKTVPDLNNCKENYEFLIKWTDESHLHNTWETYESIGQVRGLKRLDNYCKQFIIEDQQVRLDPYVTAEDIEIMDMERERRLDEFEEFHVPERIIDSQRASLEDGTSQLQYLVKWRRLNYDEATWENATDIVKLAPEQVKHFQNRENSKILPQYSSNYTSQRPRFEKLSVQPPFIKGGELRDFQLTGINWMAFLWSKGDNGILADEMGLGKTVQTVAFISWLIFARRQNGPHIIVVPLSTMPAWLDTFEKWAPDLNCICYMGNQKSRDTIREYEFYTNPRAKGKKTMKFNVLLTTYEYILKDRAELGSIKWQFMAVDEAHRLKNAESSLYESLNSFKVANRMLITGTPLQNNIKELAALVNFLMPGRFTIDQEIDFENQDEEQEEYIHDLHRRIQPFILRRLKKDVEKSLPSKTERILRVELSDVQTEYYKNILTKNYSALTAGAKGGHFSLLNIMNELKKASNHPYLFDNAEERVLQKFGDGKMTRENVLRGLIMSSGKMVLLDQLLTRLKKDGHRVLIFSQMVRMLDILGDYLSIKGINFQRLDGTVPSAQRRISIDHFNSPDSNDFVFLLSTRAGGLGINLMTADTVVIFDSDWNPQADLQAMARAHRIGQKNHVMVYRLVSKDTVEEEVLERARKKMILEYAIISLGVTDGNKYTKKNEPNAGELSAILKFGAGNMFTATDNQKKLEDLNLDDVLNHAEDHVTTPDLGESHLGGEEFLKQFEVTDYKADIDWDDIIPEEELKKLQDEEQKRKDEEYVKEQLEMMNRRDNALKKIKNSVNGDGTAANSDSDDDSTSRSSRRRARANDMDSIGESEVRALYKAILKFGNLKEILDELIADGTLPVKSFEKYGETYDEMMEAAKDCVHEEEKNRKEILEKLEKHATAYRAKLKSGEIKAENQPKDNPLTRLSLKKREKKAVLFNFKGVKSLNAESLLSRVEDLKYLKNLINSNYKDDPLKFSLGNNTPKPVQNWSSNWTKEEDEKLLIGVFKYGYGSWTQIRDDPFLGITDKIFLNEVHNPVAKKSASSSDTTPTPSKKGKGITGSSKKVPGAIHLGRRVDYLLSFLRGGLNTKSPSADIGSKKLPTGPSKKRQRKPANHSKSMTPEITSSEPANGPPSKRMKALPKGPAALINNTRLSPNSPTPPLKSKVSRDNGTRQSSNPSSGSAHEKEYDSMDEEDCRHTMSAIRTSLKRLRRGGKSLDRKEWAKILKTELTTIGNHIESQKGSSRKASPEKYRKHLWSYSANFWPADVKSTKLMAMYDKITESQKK

Sialic acid-binding Ig-like lectin 9 (Homo sapiens), sequence (Q9Y336 whole entry): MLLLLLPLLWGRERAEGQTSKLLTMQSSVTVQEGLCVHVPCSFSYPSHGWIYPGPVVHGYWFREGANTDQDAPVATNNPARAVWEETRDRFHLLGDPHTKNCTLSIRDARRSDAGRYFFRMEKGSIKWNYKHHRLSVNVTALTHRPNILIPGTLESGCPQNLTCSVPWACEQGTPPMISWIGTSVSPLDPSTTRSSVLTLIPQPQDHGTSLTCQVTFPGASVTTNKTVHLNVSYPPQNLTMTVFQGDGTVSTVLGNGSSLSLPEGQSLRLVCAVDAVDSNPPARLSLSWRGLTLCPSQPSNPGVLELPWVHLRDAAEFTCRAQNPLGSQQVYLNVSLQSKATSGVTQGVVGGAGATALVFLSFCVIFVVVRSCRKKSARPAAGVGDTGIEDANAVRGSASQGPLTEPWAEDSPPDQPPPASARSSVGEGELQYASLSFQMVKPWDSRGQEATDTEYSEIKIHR
Protein translocase subunit SecA (Escherichia coli (strain K12)), sequence (P10408 whole entry): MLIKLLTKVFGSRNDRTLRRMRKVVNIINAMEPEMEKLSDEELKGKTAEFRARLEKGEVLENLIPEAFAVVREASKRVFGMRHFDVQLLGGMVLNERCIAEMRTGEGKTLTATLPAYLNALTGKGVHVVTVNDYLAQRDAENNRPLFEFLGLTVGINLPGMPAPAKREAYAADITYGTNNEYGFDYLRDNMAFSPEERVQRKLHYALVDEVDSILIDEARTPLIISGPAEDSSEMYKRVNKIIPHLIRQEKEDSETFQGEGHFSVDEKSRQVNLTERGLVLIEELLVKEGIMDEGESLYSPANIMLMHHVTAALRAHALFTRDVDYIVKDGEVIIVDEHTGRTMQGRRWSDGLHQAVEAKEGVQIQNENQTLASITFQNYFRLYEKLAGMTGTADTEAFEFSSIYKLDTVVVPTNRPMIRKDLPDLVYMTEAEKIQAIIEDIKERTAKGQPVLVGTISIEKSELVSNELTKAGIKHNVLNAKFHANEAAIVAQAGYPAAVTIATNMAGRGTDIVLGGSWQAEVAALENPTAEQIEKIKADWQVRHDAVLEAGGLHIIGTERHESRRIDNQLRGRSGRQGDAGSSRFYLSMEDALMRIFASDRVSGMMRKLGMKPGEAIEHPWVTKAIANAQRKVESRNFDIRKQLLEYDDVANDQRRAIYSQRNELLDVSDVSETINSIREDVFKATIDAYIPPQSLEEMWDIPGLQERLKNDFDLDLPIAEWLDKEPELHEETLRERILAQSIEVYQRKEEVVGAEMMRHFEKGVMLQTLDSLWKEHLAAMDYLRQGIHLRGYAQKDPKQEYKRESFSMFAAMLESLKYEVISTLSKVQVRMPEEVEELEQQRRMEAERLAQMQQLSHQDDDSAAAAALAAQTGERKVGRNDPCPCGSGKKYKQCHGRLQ

Row | Compound | Percent Effect [1] [%] | Percent Effect [2] [%] | Percent Effect [3] [%] | Percent Effect [4] [%] | Percent Effect (Trypanosoma cruzi) [%] | Percent Effect [5] [%] | Percent Effect [6] [%] | Percent Effect (Homo sapiens) [%] | Percent Effect [7] [%] | Percent Effect [8] [%] | Percent Effect [9] [%]
1 | CN(C)C(=O)[C@H]1C[C@@H]2CCN(C3CCOCC3)C[C@H]2O1 | -0.651 | 2.67 | -1.32 | -3.17 | 4.44 | -50.7 | -1.03 | -1.34 | -1.04 | -5 | -4.08
2 | CCn1nc(C)cc1C(=O)Nc1cc(F)ccc1OCC1CCCO1 (stereo unspecified) | -3.27 | 2.6 | 19.7 | 7.39 | 0.686 | -0.21 | 9.78 | 34 | 4.76 | 9.41 | -11.3
3 | Cn1ncc2c1CCCC2NCc1ccc(Cl)s1 (stereo unspecified) | -4.36 | 13 | -34.6 | -13.6 | -1.08 | 2.74 | 12.2 | 9.39 | 6.67 | 11.8 | -19.4
4 | Cn1cc(C(=O)NCC2CCN(C(=O)NCC(F)(F)F)CC2)cn1 | -2.53 | 16.5 | -6.78 | 1.59 | -0.308 | 0.645 | 11 | 16 | 8.33 | 12.7 | -22.3
5 | CC(C)(C)n1cc(C(=O)N2CCN(Cc3ccccc3F)CC2)cn1 | -2.41 | 13.2 | -1.01 | 8.67 | 4.89 | 0.383 | 22.4 | 10.5 | 6.37 | 21.9 | -11.6
6 | Cn1ncc2c(NCCOc3ccc(F)cc3)nc(C3CCCC3)nc21 | -2.15 | 5.48 | 12.7 | 7.22 | 9.79 | 2.27 | -0.355 | 49.2 | 5.38 | 10 | -3.29
7 | O=C(c1ccccc1OCC1CC1)N1CCCC(n2ccnc2)C1 (stereo unspecified) | 1.84 | 1.27 | 11.2 | -0.0308 | 3.18 | 5.81 | 10.3 | -14 | 2.08 | 7.59 | -6.24
8 | CCN1CC2(CC1=O)CN(Cc1ccco1)CCN(C(=O)N(C)C)C2 (stereo unspecified) | -0.643 | 2.74 | 1.96 | 9.02 | -1.39 | 4.39 | 6.59 | -2.04 | 5.21 | 11.1 | 0.322
9 | Cc1ccc(CNC(=O)CN2C=Nc3ccccc3S2(=O)=O)s1 | -3.17 | 21.1 | -5.67 | -1.55 | 6.07 | -0.36 | 3.98 | 9.85 | 10.3 | 23.5 | -6.54
10 | CS(=O)(=O)NC1CCc2c(ccc(=O)n2CC2CC2)C1 (stereo unspecified) | -2.67 | 10.7 | 7.1 | 2.38 | -3.54 | 2.56 | 10.7 | -2.08 | 6.38 | 14.1 | 0.517
11 | CC(=O)c1ccc(N2CCC(CO)(CCOc3ccccc3)CC2)nc1 | -4.34 | 0 | 3.88 | 4.67 | -3.05 | 20.7 | 9.48 | 20.6 | 3.23 | 8.64 | 1.85
12 | COCC(=O)N1CCC2(CC1)COCCN2CCN(C)C | 0.864 | -5.33 | -0.00705 | 4.73 | -1.93 | -50 | 0.342 | -11.3 | 3.12 | -5 | 0.531
13 | COCCN1CC[C@@H]2OC[C@H](C(=O)NCc3cccs3)C[C@@H]2C1 | 0.484 | 13.5 | 0.443 | -15.8 | -3.23 | 1.59 | 8.3 | -0.0889 | -2.16 | 5.13 | -5
14 | O=C(CN1CCC(c2ccnn2CCO)CC1)NCc1cccs1 | -3.33 | 15.2 | -3.55 | -6.32 | 1.23 | 1.52 | 2.87 | -10.7 | 8.37 | 24.1 | -5.84
15 | Cc1cc(C(=O)N2CCCCC2C)ccc1NCC(=O)N1CCOCC1 (stereo unspecified) | -3.46 | 18.2 | 9.95 | -0.936 | 8.8 | 5.69 | 15.5 | 29.1 | -2.91 | 24.4 | -5.86
16 | CCNc1cc2c(nn1)CCN(C(=O)CC1CCCCC1)C2 | -8.49 | 12.7 | 0.0974 | 9.47 | 1.42 | 3.04 | -0.0819 | -11.3 | 16.3 | 8.86 | -8.44
17 | COCC(c1cccc(C(F)(F)F)c1)N(C)C(=O)c1ccncc1 (stereo unspecified) | -4.42 | 21.1 | -0.328 | -2.24 | 8.46 | -4.21 | 23.2 | 26.2 | 8.33 | 21.9 | -14.7
18 | Clc1snnc1CN1CCCCC1Cn1cncn1 (stereo unspecified) | -0.0251 | 17.7 | -10.2 | -9.75 | -2.17 | 2.66 | 13.2 | 5.04 | 12.3 | 24.1 | -4.67
19 | O=C(NCCc1ccccc1)C1CCC(Cn2cnnn2)CC1 (stereo unspecified) | -0.876 | -4 | 1.1 | 6.93 | -1.77 | -4.4 | 3.88 | -9.79 | 2.12 | 5.13 | 2.05
20 | Cc1cc(C)c(CNC(=O)C2CCCN(c3cnccn3)C2)c(=O)[nH]1 (stereo unspecified) | -3.46 | 10.5 | -6.83 | 10.1 | -4.13 | -1.53 | 11.5 | -8.19 | -0.49 | -12.2 | -5.39
21 | CCn1cc(NC(=O)NCC(O)CN2CCCCC2)cn1 (stereo unspecified) | -2.01 | 5.2 | 2.67 | 12.4 | 1.27 | 4 | 0.404 | 15.9 | 0 | 2.35 | -9.62
